This note sets out measurements from PubChem BioAssay (NCI).

Compounds without any hit were thinned out: in the full panel of roughly 83,000, 20% have a hit.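 Single-concentration screen, 48 h exposure, 96-well plates. Endpoint: percent growth. Below 10 = active.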 Values without a mark were called inactive. Active and inactive are the calls of the source.

For this experiment, the system named is MDA-MB-468 breast. Nature of the experiment: NCI-60 one-dose screen, 48 h (100 = growth as untreated, 0 = no growth, -100 = all killed). Particulars: 10 µM unless noted.
Turning to `CCCCCCCCCCCC[N+]1(CCCCCCCCCCCC)CCCC(C)C1` (stereo not drawn), the growth was -89.7% (active).
`Cc1ccc(C[P+](c2ccccc2)(c2ccccc2)c2ccccc2)cc1`: the growth is -12.9% (active).
Then `Cn1cc(-c2noc(-c3cn(C)c4ncc(F)cc34)n2)c2cc(Cl)ccc21`, with 52.9%.
